Test results published in PubChem BioAssay (NCATS).
Results filed as inconclusive are left out. Active and inactive are the calls of the source. Calls come from the whole dose curve; as a rule, active = well fitted cell-killing curve with a large enough effect; inconclusive = small, poorly fitted or top-dose-only effect, or effect the other way; inactive = no such curve, though single readings can be large or run the other way.
Potency is the fitted concentration of half-maximal effect.

Assay: Quantitative High-Throughput drug screen in 47 multiple myeloma cell lines against the NCATS MIPE library collection: JJN3_DSMZ cell viability assay (AID 1918966; note: nearly all actives have a fitted effect of over 50% in size)
Conditions: JJN3 myeloma cells viability, CellTiter-Glo ATP, 48 h; series mostly up to 45.8 µM; viability, % of DMSO: at the top concentration
How it was run: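 Myeloma cells (500 per well) were exposed to MIPE 4.0 compounds by pin transfer and incubated 48 hours at 37C, 5% CO2. Viability was read as ATP by CellTiter-Glo luminescence, normalised to DMSO (100%) and media-only (0%) wells.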
For `c1ccc(CCCN2CCN(CCOC(c3ccccc3)c3ccccc3)CC2)cc1`, the Potency was 20.9 µM (active).
With `N=c1c2c(-c3ccccc3)c(-c3ccccc3)n(Cc3ccccc3)c2ncn1C1CCC(O)CC1` (stereo not drawn) the Potency was 18.7 µM (active).
In the case of `CCCC[N+]1(C)[C@H]2CC(OC(=O)[C@H](CO)c3ccccc3)C[C@H]1[C@H]1O[C@H]12` (stereo partly drawn), the “viability, % of DMSO” value is reported as 137% (inactive).
In the case of `C=C1C[C@H]2[C@H]3CCC(=O)[C@@]3(C)CC[C@@H]2[C@@]2(C)C=CC(=O)C=C12`, the Potency is reported as 14.8 µM (active).
With `CN[C@@H]1Cc2cccc3[nH]c(=O)n(c23)C1` the “viability, % of DMSO” value was 91% (inactive).
With `CCCCCC[C@H]1C(=O)O[C@H](C)[C@H](NC(=O)c2cccc(NC=O)c2O)C(=O)O[C@@H](C)[C@@H]1OC(=O)CC(C)C` the Potency was 0.296 µM (active).
With `CC=C(C)C(=O)O[C@H]1C(C)=C2[C@@H]3OC(=O)[C@@](C)(O)[C@@]3(O)[C@@H](OC(=O)CCC)C[C@](C)(OC(C)=O)[C@@H]2[C@@H]1OC(=O)CCCCCCC` the Potency was 0.0469 µM (active).
In the case of `N#C[C@H](O[C@@H]1O[C@H](CO[C@@H]2O[C@H](CO)[C@H](O)[C@H](O)[C@H]2O)[C@H](O)[C@H](O)[C@H]1O)c1ccccc1`, the Potency is reported as 18.7 µM (active).
In the case of `CN1CCN(c2ccc([N+](=O)[O-])c3no[n+]([O-])c23)CC1`, the Potency is reported as 18.7 µM (active).
In the case of `CC1=NN=C(c2ccc(N)cc2)c2cc3c(cc2C1)OCO3`, the “viability, % of DMSO” value is reported as 119% (inactive).
For `O=[N+]([O-])c1ncc[nH]1`, the “viability, % of DMSO” value was 106% (inactive).
In the case of `COC[C@H]1OC(=O)c2coc3c2[C@@]1(C)C1=C(C3=O)[C@@H]2CC[C@H](O)[C@@]2(C)C[C@@H]1OC(C)=O`, the Potency is reported as 3.32 µM (active).
With `C[C@]12Cc3cn[nH]c3C[C@@H]1CC[C@@H]1[C@H]2CC[C@@]2(C)[C@H]1CC[C@]2(C)O` the Potency was 14.8 µM (active).
For `C[C@H]1CCCC=CC2C[C@H](O)C[C@@H]2[C@H](O)C=CC(=O)O1` (stereo partly drawn), the “viability, % of DMSO” value was 5.76% (inactive).
For `C[C@](O)(COc1ccc(C#N)cc1)C(=O)Nc1ccc(C#N)c(C(F)(F)F)c1`, the “viability, % of DMSO” value was 106% (inactive).
With `CC(C)(C)c1cc(C=C(C#N)C#N)cc(Br)c1O` the Potency was 23.5 µM (active).
In the case of `CC[C@H]1C=CC=CC[C@@H](C)[C@H](O)[C@@](C)(O)C(=O)[C@@H](C)[C@H](O)[C@@H](C)C(=O)[C@@H](C)[C@H](O)[C@@H](C)C=CC(=O)O[C@@H]2[C@@H](C)[C@H](CC1)O[C@]1(CC[C@H](C)[C@H](C[C@@H](C)O)O1)[C@H]2C`, the Potency is reported as 18.7 µM (active).
In the case of `Cc1c(C(=O)c2cccc3ccccc23)c2cccc3c2n1[C@H](CN1CCOCC1)CO3`, the Potency is reported as 16.6 µM (active).
